# In PubChem BioAssay (EPA / NIEHS):
# The source made the active and inactive calls. The calls were made as follows: active = hit-call score of the fitted dose curve at least 0.9, where 1 is the maximum; inactive = score below 0.9.
# Experiments:
# [1] = target: CCAAT/enhancer-binding protein beta (Homo sapiens) (UniProt P17676); experiment: ATG_C_EBP_CIS: Attagene CIS-FACTORIAL HepG2 Assay for human CCAAT/Enhancer Binding Protein (C/EBP) beta (AID 2282927); details: HepG2 Attagene cis-factorial transcription factor reporter; actives raise or lower the signal
# Chain of CCAAT/enhancer-binding protein beta (Homo sapiens) (P17676 whole entry, looked up, the tested form may be a part): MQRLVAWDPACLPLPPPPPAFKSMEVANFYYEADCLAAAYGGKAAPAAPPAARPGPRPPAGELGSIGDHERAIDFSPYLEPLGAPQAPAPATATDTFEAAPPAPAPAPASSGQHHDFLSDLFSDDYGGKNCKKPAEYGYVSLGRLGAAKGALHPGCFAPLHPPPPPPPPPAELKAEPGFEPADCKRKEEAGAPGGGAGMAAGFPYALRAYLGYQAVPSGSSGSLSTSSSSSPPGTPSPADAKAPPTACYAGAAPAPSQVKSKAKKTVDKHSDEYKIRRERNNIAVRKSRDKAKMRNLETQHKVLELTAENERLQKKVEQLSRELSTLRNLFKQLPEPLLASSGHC
# Method in brief: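 Chemical-treated HepG2 cells (24 h) bearing cis-regulated reporter constructs were processed for total RNA, then reverse transcription, PCR amplification, fluorescent primer extension and fragment analysis; gain- and loss-of-signal were fitted against DMSO.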
# [2] = ATG_CMV_CIS: Attagene CIS-FACTORIAL HepG2 Assay for human CMV (Internal Marker) (AID 2282928); details: HepG2 CMV promoter reporter, transcription factor profiling; actives raise or lower the signal;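 also: endpoint acts as a background internal control marker rather than a target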
# Method in brief: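 Fluorescence intensity of RT-PCR-derived reporter fragments, resolved by capillary electrophoresis, gives the signal. HepG2 liver cells bearing transfected cis-element reporters were treated 24 h; activity in either direction was fit relative to DMSO-treated controls.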
# [3] = ATG_AP_1_CIS: Attagene CIS-FACTORIAL HepG2 Assay for human Activator Protein 1 (AP-1) (AID 2282931); details: HepG2 Attagene cis-factorial AP-1 reporter mRNA; actives raise or lower the signal
# Method in brief: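 HepG2 cells transiently transfected with cis-element-driven reporter transcription units, dosed for 24 hours. Reporter mRNA measured by RT-PCR, 6-FAM labelling, HpaI digestion and capillary electrophoresis. Bidirectional fitting against DMSO baseline.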
# [4] = ATG_AP_2_CIS: Attagene CIS-FACTORIAL HepG2 Assay for human Activator Protein 2 (AP-2) (AID 2282932); details: HepG2 AP-2 cis-reporter, Attagene transcription factor profiling; actives raise or lower the signal
# Method in brief: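 Cells (HepG2) transfected with promoter-driven reporter constructs, treated 24 h. Total RNA reverse-transcribed, reporter cDNA PCR-amplified, FAM-labelled by primer extension, digested, resolved by capillary electrophoresis. Activity fitted both directions versus DMSO.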
# [5] = ATG_BRE_CIS: Attagene CIS-FACTORIAL HepG2 Assay for human Bone Morphogenetic Protein (BMP) Response Element (BRE) (AID 2282933); details: HepG2 BMP response element reporter, Attagene transcription factor profiling; actives raise or lower the signal
# Method in brief: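 Endogenous transcription factor activity at a BMP response element was monitored in transfected HepG2 cells 24 h after dosing. Fluorescent RT-PCR products were resolved by capillary electrophoresis, and activity was fitted in both directions versus DMSO.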
# [6] = ATG_E_Box_CIS: Attagene CIS-FACTORIAL HepG2 Assay for human Enhancer Box (E-box) (AID 2282936); details: HepG2 E-box cis-reporter transcription, actives raise or lower the signal
# Method in brief: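 Endogenous transcription factor activity was sensed in human HepG2 liver cells through transfected cis-promoter reporter units. After 24 h of dosing, total RNA was reverse-transcribed and reporter cDNA resolved by capillary electrophoresis.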
# [7] = ATG_M_61_CIS: Attagene CIS-FACTORIAL HepG2 Assay for M61 Transcription Factor (Internal Marker) (AID 2282937); details: HepG2 Attagene CIS-FACTORIAL M61 internal marker reporter; actives raise or lower the signal
# Method in brief: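 HepG2 cells transiently transfected with multiplexed cis-promoter reporter units reporting endogenous transcription factor activity, measured 24 h after dosing. Reporter mRNA quantified by RT-PCR and capillary electrophoresis; bidirectional fit against DMSO baseline.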
# [8] = ATG_EGR_CIS: Attagene CIS-FACTORIAL HepG2 Assay for human Early Growth Response 1 (EGR1) (AID 2282938); details: HepG2 Attagene CIS-FACTORIAL EGR reporter mRNA; actives raise or lower the signal
# Method in brief: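 HepG2 cells transiently transfected with cis-element-driven multiplexed reporter units, dosed for 24 h. EGR1-element reporter mRNA quantified by RT-PCR, 6-FAM labelling, HpaI digestion and capillary electrophoresis; bidirectional fit versus DMSO.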
# [9] = ATG_Ets_CIS: Attagene CIS-FACTORIAL HepG2 Assay for human Erythroblast Transformation Specific (ETS) (AID 2282941); details: HepG2 ETS cis-reporter transcription, actives raise or lower the signal
# Method in brief: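 Multiplexed reporter transcript profiling: HepG2, 24 h treatment, total RNA to cDNA, PCR, 6-FAM labelling, HpaI cut, capillary electrophoresis. Gain- or loss-of-signal fitted against DMSO.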
# [10] = ATG_FoxO_CIS: Attagene CIS-FACTORIAL HepG2 Assay for human Forkhead box O (FoxO) (AID 2282943); details: HepG2 Attagene cis-reporter, FoxO element, mRNA; actives raise or lower the signal
# Method in brief: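 24 h chemical exposure, HepG2 with transient cis-MRTU transfection. RNA extraction, oligo(dT) RT, reporter-specific PCR, primer-extension labelling, HpaI digestion, CE fragment analysis; bidirectional fit, DMSO baseline.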
# [11] = ATG_GATA_CIS: Attagene CIS-FACTORIAL HepG2 Assay for human GATA Binding Protein (AID 2282944); details: HepG2 GATA cis-element reporter, Attagene multiplex mRNA; actives raise or lower the signal
# Method in brief: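 Endogenous transcription factor activity was captured through cis-promoter-driven reporters in transfected HepG2 cells. After 24 h exposure, reporter transcripts were quantified by RT-PCR with fluorescent capillary electrophoresis, and responses fitted both directions against DMSO.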
# [12] = ATG_ISRE_CIS: Attagene CIS-FACTORIAL HepG2 Assay for human Interferon Regulatory Factor 1 (IRF1) binding to an Interferon-Stimulated Response Element (ISRE) (AID 2282948); details: HepG2 ISRE cis-reporter (Attagene), mRNA transcription readout; actives raise or lower the signal
# Method in brief: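 Signal reflects induction or loss of ISRE-linked reporter mRNA in transiently transfected HepG2 cells after a 24 h treatment, detected by fluorescent RT-PCR fragments on capillary electrophoresis and normalised to DMSO.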
# [13] = ATG_M_06_CIS: Attagene CIS-FACTORIAL HepG2 Assay for M06 Transcription Factor (Internal Marker) (AID 2282950); details: HepG2 Attagene CIS-FACTORIAL M06 internal marker reporter; actives raise or lower the signal
# Method in brief: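 Steps: transfect HepG2 with multiplexed cis-element reporter constructs; dose chemical 24 h; extract RNA with DNase treatment; reverse-transcribe, PCR-amplify, 6-FAM label, HpaI digest; separate fragments by capillary electrophoresis. Activity fitted both directions versus DMSO.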
# [14] = ATG_MRE_CIS: Attagene CIS-FACTORIAL HepG2 Assay for human Metal Responsive Element (MRE) (AID 2282954); details: HepG2 MRE cis-reporter transcription, Attagene multiplex; actives raise or lower the signal
# Method in brief: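 Cells were transfected with cis-promoter reporter transcription units, then dosed for 24 h. RNA was reverse-transcribed, amplified, fluorescently labelled and resolved by capillary electrophoresis, and activity was fitted in both directions relative to DMSO.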
# [15] = target: Paired box protein Pax-6 (Homo sapiens) (UniProt P26367); experiment: ATG_Pax6_CIS: Attagene CIS-FACTORIAL HepG2 Assay for human Paired Box 6 (PAX6) (AID 2282956); details: HepG2 CIS-FACTORIAL PAX6 reporter transcription, RNA readout; actives raise or lower the signal
# Chain of Paired box protein Pax-6 (Homo sapiens) (P26367 whole entry, looked up): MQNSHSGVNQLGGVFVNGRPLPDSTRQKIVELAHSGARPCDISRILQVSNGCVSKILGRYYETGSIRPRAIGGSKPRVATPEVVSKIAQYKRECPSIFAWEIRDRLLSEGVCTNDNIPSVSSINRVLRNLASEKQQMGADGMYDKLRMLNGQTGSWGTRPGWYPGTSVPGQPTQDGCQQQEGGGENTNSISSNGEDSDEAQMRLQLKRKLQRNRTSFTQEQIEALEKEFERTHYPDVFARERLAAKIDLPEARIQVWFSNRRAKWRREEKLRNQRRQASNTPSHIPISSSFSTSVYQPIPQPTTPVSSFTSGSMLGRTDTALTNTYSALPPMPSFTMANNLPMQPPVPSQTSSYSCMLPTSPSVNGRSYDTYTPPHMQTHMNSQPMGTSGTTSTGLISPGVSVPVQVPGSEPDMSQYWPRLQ
# Method in brief: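 Values derive from bidirectional curve fitting of reporter mRNA signal relative to DMSO. HepG2 cells bearing transfected cis-regulated MRTUs were exposed for 24 h; transcripts were read by RT-PCR and capillary electrophoresis.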
# [16] = target: Transcription factor Sp1 (Homo sapiens) (UniProt P08047); experiment: ATG_Sp1_CIS: Attagene CIS-FACTORIAL HepG2 Assay for human Specificity Protein 1 (Sp1) (AID 2282961); details: HepG2 Sp1 cis-reporter transcription, actives raise or lower the signal
# Chain of Transcription factor Sp1 (Homo sapiens) (P08047 whole entry, looked up): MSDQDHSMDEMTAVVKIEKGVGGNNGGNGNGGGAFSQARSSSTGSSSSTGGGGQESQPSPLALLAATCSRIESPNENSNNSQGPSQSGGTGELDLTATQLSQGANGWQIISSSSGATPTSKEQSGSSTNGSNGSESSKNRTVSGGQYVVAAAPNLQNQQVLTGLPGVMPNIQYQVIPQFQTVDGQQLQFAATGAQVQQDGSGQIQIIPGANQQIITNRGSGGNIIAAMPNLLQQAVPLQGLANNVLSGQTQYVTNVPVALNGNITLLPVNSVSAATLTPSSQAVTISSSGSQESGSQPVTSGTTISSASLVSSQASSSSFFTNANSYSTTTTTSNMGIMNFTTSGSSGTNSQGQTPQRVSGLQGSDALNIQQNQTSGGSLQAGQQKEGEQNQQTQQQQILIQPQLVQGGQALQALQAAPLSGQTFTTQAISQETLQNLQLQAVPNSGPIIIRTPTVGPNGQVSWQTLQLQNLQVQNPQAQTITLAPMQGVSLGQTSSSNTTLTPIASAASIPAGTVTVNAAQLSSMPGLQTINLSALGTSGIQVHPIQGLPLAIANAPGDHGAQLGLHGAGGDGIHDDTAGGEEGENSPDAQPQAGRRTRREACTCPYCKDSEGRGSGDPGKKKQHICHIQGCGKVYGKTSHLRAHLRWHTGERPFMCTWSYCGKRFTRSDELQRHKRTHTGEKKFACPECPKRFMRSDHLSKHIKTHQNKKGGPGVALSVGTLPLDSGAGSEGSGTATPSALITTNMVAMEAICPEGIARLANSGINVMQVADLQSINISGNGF
# Method in brief: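 HepG2 cells transiently transfected with multiplexed cis-regulated reporter constructs, chemical exposure 24 h. Reporter mRNA quantified by RT-PCR with capillary electrophoresis; bidirectional fit relative to DMSO.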
# [17] = ATG_SREBP_CIS: Attagene CIS-FACTORIAL HepG2 Assay for human Sterol Regulatory Element Binding (SREBP) (AID 2282962); details: HepG2 Attagene cis-factorial SREBP reporter, mRNA; actives raise or lower the signal
# Method in brief: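 Values derive from bidirectional curve fitting with DMSO as baseline. The underlying measurement is reporter mRNA from cis-element-regulated units in transiently transfected HepG2, quantified by RT-PCR and capillary electrophoresis after 24 h exposure.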
# [18] = target: Signal transducer and activator of transcription 3 (Homo sapiens) (UniProt P40763); experiment: ATG_STAT3_CIS: Attagene CIS-FACTORIAL HepG2 Assay for human Signal Transducer and Activator of Transcription 3 (STAT3) (AID 2282963); details: HepG2, Attagene cis-factorial STAT3 reporter transcription; actives raise or lower the signal
# Chain of Signal transducer and activator of transcription 3 (Homo sapiens) (P40763 whole entry, looked up): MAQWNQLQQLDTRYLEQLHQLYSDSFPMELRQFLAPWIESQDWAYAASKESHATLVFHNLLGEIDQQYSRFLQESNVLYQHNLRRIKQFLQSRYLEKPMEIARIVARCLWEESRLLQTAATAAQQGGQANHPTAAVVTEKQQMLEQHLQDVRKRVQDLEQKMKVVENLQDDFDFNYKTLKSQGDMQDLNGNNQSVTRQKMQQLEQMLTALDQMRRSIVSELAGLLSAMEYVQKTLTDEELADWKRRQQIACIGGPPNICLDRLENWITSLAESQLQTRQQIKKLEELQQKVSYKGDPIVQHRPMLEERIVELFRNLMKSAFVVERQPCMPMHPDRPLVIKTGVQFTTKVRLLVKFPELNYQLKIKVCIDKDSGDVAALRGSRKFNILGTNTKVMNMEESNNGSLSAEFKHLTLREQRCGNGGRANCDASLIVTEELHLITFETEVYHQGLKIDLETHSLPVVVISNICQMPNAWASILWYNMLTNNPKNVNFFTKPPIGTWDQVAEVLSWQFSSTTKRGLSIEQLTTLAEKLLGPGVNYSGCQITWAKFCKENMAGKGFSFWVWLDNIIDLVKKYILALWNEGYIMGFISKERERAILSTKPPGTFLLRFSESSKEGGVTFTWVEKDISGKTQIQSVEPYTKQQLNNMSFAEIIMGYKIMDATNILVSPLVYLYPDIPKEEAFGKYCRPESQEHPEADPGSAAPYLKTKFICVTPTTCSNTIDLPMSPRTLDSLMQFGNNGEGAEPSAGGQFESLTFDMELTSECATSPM
# Method in brief: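 HepG2, MRTU-transfected, 24 h dosing. RNA → RT → PCR → FAM label → HpaI → CE. Bidirectional fit vs DMSO.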
# [19] = ATG_TAL_CIS: Attagene CIS-FACTORIAL HepG2 Assay for human TAL Basal Promoter (AID 2282966); details: HepG2 Attagene cis-factorial TAL promoter reporter; actives raise or lower the signal;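 also: background control endpoint measuring basal TAL promoter reporter mRNA not a specific factor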
# Method in brief: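 Basal-promoter background-control endpoint from a multiplexed HepG2 reporter panel. Cells were exposed 24 h, then reporter mRNA was read by RT-PCR/CE fluorescence and fitted in both directions relative to DMSO.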
# [20] = target: X-box-binding protein 1 (Homo sapiens) (UniProt P17861); experiment: ATG_Xbp1_CIS: Attagene CIS-FACTORIAL HepG2 Assay for human X-box Binding Protein 1 (XBP1) (AID 2282972); details: HepG2 XBP1 cis-element reporter, Attagene multiplex; actives raise or lower the signal
# Chain of X-box-binding protein 1 (Homo sapiens) (P17861 whole entry, looked up): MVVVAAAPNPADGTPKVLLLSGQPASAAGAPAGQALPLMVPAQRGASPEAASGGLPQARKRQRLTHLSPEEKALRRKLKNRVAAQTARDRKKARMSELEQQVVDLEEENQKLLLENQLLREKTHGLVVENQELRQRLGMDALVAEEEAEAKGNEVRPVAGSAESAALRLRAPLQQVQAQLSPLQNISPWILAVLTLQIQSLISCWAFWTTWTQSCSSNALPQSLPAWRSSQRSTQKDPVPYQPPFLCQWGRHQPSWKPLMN
# Method in brief: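 Human hepatoma HepG2, cis-element reporter system, 24 h treatment; mRNA quantified by RT-PCR/CE fluorescence; fit relative to DMSO.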
smiles,measurement,setting,value
CCCCCCCCCC/C=C/C1CC(=O)OC1=O (stereo not given),outcome,[1],inactive
same,outcome,[2],inactive
same,outcome,[3],inactive
same,outcome,[4],inactive
same,outcome,[5],inactive
same,outcome,[6],inactive
same,outcome,[7],inactive
same,outcome,[8],inactive
same,outcome,[9],inactive
same,outcome,[10],inactive
same,outcome,[11],inactive
same,outcome,[12],inactive
same,outcome,[13],inactive
same,outcome,[14],inactive
same,outcome,[15],inactive
same,outcome,[16],inactive
same,outcome,[17],inactive
same,outcome,[18],inactive
same,outcome,[19],inactive
same,outcome,[20],inactive
COC(=O)/C=C\C(=O)OC,outcome,[1],inactive
same,outcome,[2],inactive
same,AC50,[3],28.1 µM (active)
same,outcome,[4],inactive
same,outcome,[5],inactive
same,outcome,[6],inactive
same,outcome,[7],inactive
same,AC50,[8],83.1 µM (active)
same,AC50,[9],100 µM (active)
same,outcome,[10],inactive
same,outcome,[11],inactive
same,AC50,[12],45.8 µM (active)
same,outcome,[13],inactive
same,outcome,[14],inactive
same,outcome,[15],inactive
same,outcome,[16],inactive
same,outcome,[17],inactive
same,outcome,[18],inactive
same,AC50,[19],100 µM (active)
same,outcome,[20],inactive
O=C(O)Cc1c[nH]c2ccccc12,outcome,[1],inactive
same,outcome,[2],inactive
same,outcome,[3],inactive
same,outcome,[4],inactive
same,outcome,[5],inactive
same,outcome,[6],inactive
same,outcome,[7],inactive
same,outcome,[8],inactive
same,outcome,[9],inactive
same,outcome,[10],inactive
same,outcome,[11],inactive
same,outcome,[12],inactive
same,outcome,[13],inactive
same,outcome,[14],inactive
same,outcome,[15],inactive
same,outcome,[16],inactive
same,outcome,[17],inactive
same,outcome,[18],inactive
same,outcome,[19],inactive
same,outcome,[20],inactive
CC/C=C\CCO,outcome,[1],inactive
same,outcome,[2],inactive
same,outcome,[3],inactive
same,outcome,[4],inactive
same,outcome,[5],inactive
same,outcome,[6],inactive
same,outcome,[7],inactive
same,outcome,[8],inactive
same,outcome,[9],inactive
same,outcome,[10],inactive
same,outcome,[11],inactive
same,outcome,[12],inactive
same,outcome,[13],inactive
same,outcome,[14],inactive
same,outcome,[15],inactive
same,outcome,[16],inactive
same,outcome,[17],inactive
same,outcome,[18],inactive
same,outcome,[19],inactive
same,outcome,[20],inactive
CC[N+](CC)(CC(=O)Nc1c(C)cccc1C)Cc1ccccc1,outcome,[1],inactive
same,outcome,[2],inactive
same,outcome,[3],inactive
same,outcome,[4],inactive
same,outcome,[5],inactive
same,outcome,[6],inactive
same,outcome,[7],inactive
same,outcome,[8],inactive
same,outcome,[9],inactive
same,outcome,[10],inactive
same,outcome,[11],inactive
same,outcome,[12],inactive
same,outcome,[13],inactive
same,outcome,[14],inactive
same,outcome,[15],inactive
same,outcome,[16],inactive
same,outcome,[17],inactive
same,outcome,[18],inactive
same,outcome,[19],inactive
same,outcome,[20],inactive
CCCCOC(=O)COc1ccc(Cl)cc1Cl,outcome,[1],inactive
same,outcome,[2],inactive
same,outcome,[3],inactive
same,outcome,[4],inactive
same,outcome,[5],inactive
same,outcome,[6],inactive
same,outcome,[7],inactive
same,outcome,[8],inactive
same,outcome,[9],inactive
same,outcome,[10],inactive
same,outcome,[11],inactive
same,outcome,[12],inactive
same,outcome,[13],inactive
same,outcome,[14],inactive
same,outcome,[15],inactive
same,outcome,[16],inactive
same,outcome,[17],inactive
same,outcome,[18],inactive
same,outcome,[19],inactive
same,outcome,[20],inactive
NCc1ccccc1,outcome,[1],inactive
same,outcome,[2],inactive
same,outcome,[3],inactive
same,outcome,[4],inactive
same,outcome,[5],inactive
same,outcome,[6],inactive
same,outcome,[7],inactive
same,outcome,[8],inactive
same,outcome,[9],inactive
same,outcome,[10],inactive
same,outcome,[11],inactive
same,outcome,[12],inactive
same,outcome,[13],inactive
same,outcome,[14],inactive
same,outcome,[15],inactive
same,outcome,[16],inactive
same,outcome,[17],inactive
same,outcome,[18],inactive
same,outcome,[19],inactive
same,outcome,[20],inactive
